From PubChem
rCAG RNA binder: binders of r(CAG) RNA repeats, primary screen, biochemical, fluorescence. r(CAG) RNA repeat, TO-PRO-1 dye displacement fluorescence. inhibition, % at 3 µM. 370,000 tested, 1.3% active. AID 651821, 2012;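 active = inhibition above the plate cutoff, the mean of all test compounds on that plate plus 3 SD, cut at about 35% in these data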;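 note: 0% = DMSO alone and 100% = 100 µM mitoxantrone as full dye displacement; higher means more dye released from RNA so lower well fluorescence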
NadD inh: inhibitors of S. aureus NadD, primary screen, biochemical, colorimetric, uHTS | Nicotinate-nucleotide adenylyltransferase NadD (Staphylococcus aureus N315) | purified NadD enzyme, colorimetric absorbance read-out | inhibition, % at 20 µM | 360,000 tested, 0.78% active | AID 602399, 2012; in the data active = inhibition above about 26%
GRIN3A LBD mod: binders of NR3A ligand-binding domain, primary screen, biophysical, differential scanning fluorimetry, uHTS | Tm shift relative to glycine control, % at 25 µM | NR3A LBD differential scanning fluorimetry, Tm shift; 0% = protein alone, 100% = glycine-bound protein | Glutamate receptor ionotropic, NMDA 3A (GRIN3A) ligand-binding domain | 340,000 tested, 2.5% active;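 active = melting temperature shift of at least 10% of the positive control shift, at one fixed dose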
FAS-TE inh: FAS thioesterase domain inhibitors, primary screen, biochemical, fluorescence intensity, uHTS; 360,000 tested, 0.67% active; recombinant FAS-TE, OMFH fluorogenic substrate, fluorescence endpoint; Fatty acid synthase (Homo sapiens), P49327; inhibition, % at 15 µM;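 active = compounds whose normalised, plate-corrected inhibition of enzyme fluorescence in the single-dose primary screen is 50% or more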;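 note: 0% = DMSO with enzyme and 100% = substrate without enzyme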
* marks the source's active call; other numbers are inactive results; · = no result given. In the library only some 4.3% were active in any assay of this set; here they are far more common.

SMILES	rCAG RNA binder	NadD inh	GRIN3A LBD mod	FAS-TE inh
CN1C(=O)S/C(=C/c2ccccc2OCc2ccc(C(=O)O)cc2)C1=O	14	8	1	-4
CN(C)c1ccc(/C=N/NC(=O)CCc2c[nH]c3ccccc23)cc1	11	-1	16*	-8
COc1cccc(-c2nnc(SCC(=O)OC(C)C)n2-c2ccc(Cl)cc2)c1	3	·	·	·
O=C(N[C@@H](Cc1c[nH]c2ccccc12)C(=O)O)C1CCN(S(=O)(=O)c2cccs2)CC1	12	-5	-1	-5
CN(Cc1ccccc1)S(=O)(=O)c1cccc(C(=O)OCc2ccccc2Cl)c1	5	·	·	·
COC(=O)Nc1nnc(-c2ccncc2)s1	-1	5	2	-8
CCC1CCCCN1CCNS(=O)(=O)c1ccc2c(c1)oc(=O)n2C (centres undefined)	3	0	14*	-6
COc1ccc(CNC(=O)CSc2nc3c([nH]2)c(=O)n(C)c(=O)n3C)cc1	0	·	·	·
CC(C)(Oc1ccc(Br)cc1Cl)C(=O)Nc1ccon1	-2	-1	13*	4
COc1ccccc1C(=O)N=Nc1c(O)[nH]c2ccc([N+](=O)[O-])cc12	10	32*	1	4
O=C(NCc1ccccc1)[C@H]1CCCN1	1	·	·	·
CC(=O)Nc1ccc(S(=O)(=O)NC2=C(N3CCN(c4ccc(F)cc4)CC3)C(=O)c3ccccc3C2=O)cc1	12	-1	16*	26
O=C(CCC(=O)OCC(=O)c1ccc(Br)cc1)NC1CCCCC1	-5	-2	10*	0
Nc1ccc(N)c(C(=O)O)c1	·	33*	-1	-7
CCOC(=O)[C@]12CCCC=C1N(CCCOC)C(=O)[C@@H]2CC(=O)NCCCN1CCCC1=O	-1	·	·	·
CCCC[C@H]1C2CC(OC(=O)NCCCC(=O)OCC)C(C2)[C@H]2CCCCN21 (some centres undefined)	1	·	·	·
O=C1/C(=C/c2ccccn2)SC(=S)N1NS(=O)(=O)c1ccccc1	32	2	-3	2
CCOC(=O)c1csc(NC(=O)COc2ccc(Cl)cc2Cl)n1	0	-8	-6	5
COC(=O)C1=C(C)N(Cc2ccccc2C(F)(F)F)C(=NCc2cc(OC)c(OC)c(OC)c2)NC1CCc1ccccc1 (centres undefined)	9	·	·	·
O=C1NC(=S)S/C1=C\c1cccc([N+](=O)[O-])c1	6	2	12*	15
COC(=O)c1cc(=O)nc(NN=Cc2ccccc2)s1	6	·	·	·
O=C(CCN1C(=O)/C(=C/C=C/c2ccccc2)SC1=S)Nc1nc2ccccc2s1	10	42*	-25	23
Cc1cccc2cc(CN(Cc3cccs3)C3(c4nnnn4C4CCCC4)CCCC3)c(=O)[nH]c12	0	16	11*	31
S=C(NCCc1ccccc1)NCCc1ccccc1	-1	1	26*	11
Cc1[nH]c2ccccc2c1C(=O)COC(=O)c1cccc(S(=O)(=O)N2CCCCC2)c1	12	9	21*	35
SMILES	rCAG RNA binder	NadD inh	GRIN3A LBD mod	FAS-TE inh
O=[N+]([O-])c1cc(S(=O)(=O)Nc2ccccc2)ccc1N1CCN(c2ccc(O)cc2)CC1	9	2	-6	-18
O=C(Oc1ccccc1)c1ccccc1	1	-2	-1	7
COC(=O)c1ccc2nc(NC(=O)C(C)C)sc2c1	0	-4	-3	-6
Nc1nonc1-n1nnc(C(=O)N/N=C/c2ccco2)c1CSc1ccccc1	16	1	27*	-2
COc1ccc(/C(C)=N/NC(=O)c2ccncc2)cc1	3	-6	-4	-7
C=CCc1ccccc1OCC(=O)OCCNC(=O)c1cccnc1	1	1	20*	-7
COc1ccc(C(=O)Nc2ccc(-c3cn4ccsc4n3)cc2)cc1S(=O)(=O)N1CCOCC1	10	-8	27*	11
CC(C)=CCc1c(O)ccc2c1OC(c1ccc(O)c(O)c1)CC2=O (centres undefined)	11	1	-4	-2
COc1ccc(Nc2nnc(SC(C(=O)Nc3cc(C)ccc3C)c3ccccc3)s2)cc1 (centres undefined)	5	23	17*	5
Nc1c(-c2ccccc2)cnc2c(-c3ccccc3)cnn12	4	6	-6	-1
